Out of some 310,000 compounds screened, about 1,200 (0.39%) were called active. No rule for the calls is given here. A selection follows. Potency and affinity values are given separately.
Target: Large T antigen (Simian virus 40) (UniProt P03070)
Assay: SV40 large T antigen inhibitors, biochemical (AID 1903)
Conditions: SV40 large T antigen ATPase/helicase inhibition assay; at 20 µM; stronger effect = higher value

Chain of Large T antigen (Simian virus 40) (P03070 whole entry, looked up): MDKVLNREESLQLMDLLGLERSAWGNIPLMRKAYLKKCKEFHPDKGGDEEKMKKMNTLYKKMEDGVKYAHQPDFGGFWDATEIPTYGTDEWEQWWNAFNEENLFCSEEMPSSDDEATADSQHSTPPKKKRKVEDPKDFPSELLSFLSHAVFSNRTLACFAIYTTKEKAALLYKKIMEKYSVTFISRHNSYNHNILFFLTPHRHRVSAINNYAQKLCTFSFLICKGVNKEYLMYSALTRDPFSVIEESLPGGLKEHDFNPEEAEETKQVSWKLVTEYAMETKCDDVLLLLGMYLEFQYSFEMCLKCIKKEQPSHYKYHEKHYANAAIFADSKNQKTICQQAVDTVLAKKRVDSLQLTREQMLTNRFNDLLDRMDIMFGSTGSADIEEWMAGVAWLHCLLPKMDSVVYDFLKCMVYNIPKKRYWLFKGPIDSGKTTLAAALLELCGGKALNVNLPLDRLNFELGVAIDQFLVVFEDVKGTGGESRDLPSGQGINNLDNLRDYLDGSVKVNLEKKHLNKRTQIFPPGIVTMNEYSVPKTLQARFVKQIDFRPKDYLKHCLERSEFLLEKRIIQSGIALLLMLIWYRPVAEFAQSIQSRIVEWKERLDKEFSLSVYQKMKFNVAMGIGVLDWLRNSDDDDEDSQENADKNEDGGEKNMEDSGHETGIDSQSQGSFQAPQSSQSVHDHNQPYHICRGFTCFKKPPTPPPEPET

inhibition, inactive:
Cc1ccc(C)c(NC(=O)CN(C)C(=O)c2cc3c(s2)CCCCC3)c1 17%
C=CCNC(=O)COCc1cc(-c2ccc3c(c2)OCO3)on1 7.76%
CN(C)C(=O)CSc1nnc(-c2ccc(S(=O)(=O)N3CCCC3)cc2)n1C -1.24%
C/C(=N/OC(=O)CC(C)C)c1cc(-c2ccc(Cl)cc2)no1 4.31%
O=C(CCN1CCOCC1)N/N=C/c1cc([N+](=O)[O-])ccc1OC(F)F 5.27%
Cc1ccccc1-c1nnn(CC(=O)N2CCN(C(=O)c3ccco3)CC2)n1 14.3%
CCCOc1ccc(C(=O)Nn2c(C)nc3ccccc3c2=O)cc1 1.86%
Nc1ncc(Br)cc1N=Cc1ccccc1 9.46%
Nc1ncnc(N)c1N=Nc1ccccc1 8.05%
C=CCN(C(=O)c1ccccc1)c1ccc(OC)cc1 -2.78%
O=C(c1ccco1)N1CCN(C(=O)c2cc(-c3ccc(F)cc3)no2)CC1 8.37%
CC(C)CNC(=O)c1cc(-c2ccc3c(c2)OCO3)on1 4.96%
COc1ccc2c(c1)S(=O)(=O)c1ccccc1N2 1.87%
Cc1nc(SCC(=O)N2c3ccccc3Sc3ccccc32)n[nH]1 12.6%
O=C(CSc1nnc(-c2ccccc2)n1-c1ccccc1)N1c2ccccc2Sc2ccccc21 4.91%
O=C(O)CCc1ccc(S(=O)(=O)Nc2ccccc2C(=O)NCCc2ccccc2)cc1 6.21%
CCOC(=O)C(CN1CCCC1)c1ccccc1 (configuration not stated) 6.65%
COc1cccc(/C=N/NC(=O)C(=O)N2CCCCCC2)c1O 28.6%
CCCc1cc(=O)[nH]c(N/N=C/C=C\c2ccccc2)n1 6.47%
Cc1cc(N/N=C/c2c[nH]c3ccccc23)c2ccccc2n1 5.53%
O=C(N/N=C/c1c[nH]c2ccccc12)c1cccc(O)c1 16%
Cc1cc(C)nc(N/N=C/c2c[nH]c3ccccc23)n1 33.8%
O=C(N/N=C\c1c[nH]c2ccccc12)c1ccc(O)cc1 18%
Cc1cc(C)c(COCc2cc(/C=N/O)c(C)cc2C)cc1/C=N/O -0.28%
C=CCN1C(=O)C(Cc2ccccc2)SC1=Nc1ccc(C(=O)O)cc1 (configuration not stated) 25.5%
C/C(=N\NC(=O)c1ccc(N)cc1)C1CC1 9.62%
CCN1CCN(C(=O)Cn2ncc3c([nH]c4ccc(C)cc43)c2=O)CC1 9.03%
Cc1cccc(NC(=S)NCc2ccc3c(c2)cc(C)n3C)c1C 5.14%
Cc1ccnc(SCc2cc(=O)c(OC(=O)c3ccc(S(=O)(=O)N4CCCC4)cc3)co2)n1 48.9%
Cc1ccnc(SCc2cc(=O)c(OC(=O)c3ccc(S(=O)(=O)N(C)C)cc3)co2)n1 15.9%
Cc1cc(C)nc(SCc2cc(=O)c(OC(=O)c3ccc(Cl)c([N+](=O)[O-])c3)co2)n1 9.56%
Cc1cc(C)nc(SCc2cc(=O)c(OC(=O)c3ccc(S(=O)(=O)N(C)C)cc3)co2)n1 22.4%
Cc1ccc(NC(=O)CN(C)C(=O)C2COc3ccccc3O2)cc1 (configuration not stated) 6.98%
Cc1ccc(S(=O)(=O)NC2=NCN(CC(=O)O)CN2)cc1 7.75%
CC(=O)n1cc([C@H]2C=C(C(=O)N3CCN(Cc4ccc5c(c4)OCO5)CC3)O[C@@H](OCCCCO)C2)c2ccccc21 21.8%
CCOc1ccc(CNS(=O)(=O)c2ccc3c(c2)CC(=O)N3C)cc1 11.9%
CCOc1ccc(Oc2nc(Nc3ccc(C)cc3)nc(N(C)C)n2)nn1 -0.33%
COc1ccc(-n2ncc3c(=O)n(CC(=O)Nc4ccc(S(=O)(=O)N5CCOCC5)cc4)cnc32)cc1 5.14%
COC(=O)C(N)Cc1ccc(O)c(O)c1 (configuration not stated) 20.9%
COC(=O)[C@@H](N)Cc1ccc(O)c(O)c1 10%
COC(=O)c1ccc(NC(=O)COc2cccc3c2OC(C)(C)C3)cc1 -1.91%
CC(=O)Nc1sc(N/N=C\c2ccccc2Cl)nc1-c1cccs1 34.5%
CC(=O)Nc1sc(N/N=C\c2ccccc2)nc1-c1cccs1 21%
COc1cc(/C=N\Nc2nc(-c3ccc(C)cc3)c(NC(C)=O)s2)ccc1O 35.9%
CC(=O)Nc1sc(N/N=C\c2ccccc2F)nc1-c1cccs1 9.59%
CCOc1cc(/C=N\Nc2nc(-c3ccc(C)cc3)c(NC(C)=O)s2)ccc1O 26.6%
CC(=O)Nc1sc(N/N=C\c2cccc(Cl)c2)nc1-c1cccs1 18.8%
OCCN(CCO)c1ccc(C(c2ccc(Cl)cc2)c2ccc(N(CCO)CCO)cc2Cl)c(Cl)c1 2.12%
COC(=O)c1c(-c2ccccc2)noc1-c1ccccc1 8.1%
O=C(c1cccc(S(=O)(=O)N2CCOCC2)c1)N1CCCCCC1 0.39%
Cc1ccc(NC(=O)CN2CCc3cc4c(cc3C2C)OCCCO4)cc1 (configuration not stated) 8.62%
CN1C(C(=O)Nc2ccc(OC(F)(F)F)cc2)=CC(c2ccco2)=NS1(=O)=O 8.59%
COC(=O)c1sc2cc([N+](=O)[O-])cc(SCC(C)C)c2c1N 10.4%
COc1cc(Cl)cc(C#N)c1OCC(=O)O -0.11%
Cc1[nH]c2ccccc2c1N=Nc1c(C)n(C)n(-c2ccccc2)c1=O 6.57%
CC1=CC(=Nc2c(C)n(C)n(-c3ccccc3)c2=O)C=C(C)C1=O 2.58%
Cc1c(N=NC2=C(O)CCCC2=O)c(=O)n(-c2ccccc2)n1C -2.74%
Cc1c(NCc2ccccc2O)c(=O)n(-c2ccccc2)n1C 29%
CCC(C)C1=CC(=Nc2c(C)n(C)n(-c3ccccc3)c2=O)C=C(C(C)CC)C1=O (configuration not stated) 4.02%
CC(=O)/C(N=Nc1c(C)n(C)n(-c2ccccc2)c1=O)=C(\C)O 1.99%
Cc1c(N=Nc2ccc(O)cc2)c(=O)n(-c2ccccc2)n1C 28%
Cc1c(N=NC2=C(O)CC(C)(C)CC2=O)c(=O)n(-c2ccccc2)n1C 4.32%
